In PubChem BioAssay (NCI):
The panel holds about 83,000 compounds, 20% with a hit somewhere; the sample as a whole holds those more often.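 Interpretation: 100, growth as untreated; towards 0, rising growth inhibition; 0, no net growth; 0 to -100, cell death. Compounds scoring below 10 were considered active.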 Values without a mark were called inactive. Activity calls are given as the source filed them.

System: RPMI-8226 leukemia
Assay: NCI-60 one-dose screen, 48 h (100 = growth as untreated, 0 = no growth, -100 = all killed)
Settings: 10 µM unless noted

| SMILES | growth |
| --- | --- |
| COc1cc(-c2cc3ncccc3c3nc(OCCN(C)C)c4cccnc4c23)cc(OC)c1OC | -7.46% (active) |
| CN(C)CCCC1(c2ccc(F)cc2)OCc2cc(-c3ccc(C(F)(F)F)nc3)ccc21 (configuration not stated) | 69.2% |
| Cn1cc(-c2csc(-c3cn(CCNC(=O)OC(C)(C)C)c4ccccc34)n2)c2cccnc21 | 42.1% |
| N#CC1=C(N)Oc2c(c(N)nn2-c2ccccc2)C1c1ccc(Cl)cc1Cl (configuration not stated) | 94.4% |
| CCN1CCN(C(=O)[C@]23CC[C@@H](C)[C@H](C)[C@H]2C2=CC[C@@H]4[C@@]5(C)C/C(=C/c6cccc(OC)c6OC)C(=O)C(C)(C)[C@@H]5CC[C@@]4(C)[C@]2(C)CC3)CC1 | 15.4% |
| Cc1csc(Nc2nc(-c3ccc(Cl)cc3)nc(C(Cl)(Cl)Cl)n2)n1 | 76.7% |
| COc1ccc(/C=C(\C#N)c2cc3ccccc3n2S(C)(=O)=O)cc1 | 79.1% |
| Cc1cc(Cl)c2c(N(C)C)cccc2n1 | 104% |
| O=C1c2ccccc2NC(c2cn(-c3ccccc3)nc2-c2cccs2)N1Cc1ccccc1 (configuration not stated) | 76.2% |
| COCCNC1=C(Cl)C(=O)c2ccccc2C1=O | 90.4% |
| Oc1ccc(Nc2ccccc2)cc1 | 97.5% |
| COC(=O)[C@]12CC[C@@H](C)[C@H](C)[C@@H]1C1=CC[C@@H]3[C@@]4(C)C[C@@H](OC(C)=O)[C@H](OC(C)=O)[C@@](C)(COC(C)=O)[C@@H]4[C@H](O)C[C@@]3(C)[C@]1(C)CC2 | 5.96% (active) |
